In PubChem BioAssay (NCATS):
Where “and” joins values, the source holds several entries; their conditions need not be identical. Equal values may be shown once. Results filed as inconclusive are left out. A call without a number means that no potency is given here. Some compounds were tested as several samples or in several runs, with calls that do not always agree. Calls of active or inactive are those of the source. Unless noted, calls come from the whole dose curve; as a rule, active = well fitted curve in the direction sought with a large enough effect; inconclusive = small, poorly fitted or top-dose-only effect, or another doubt; inactive = no such curve, though single readings can be large; an effect the other way counts as inactive or inconclusive.

Columns and labels:
[1] = Cell Viability - HepG2 (AID 433; calls by dose curve;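 note: potency is the fitted concentration of half-maximal effect; cells exposed to compound for 40 hours; potency for ATP loss meaning cytotoxicity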); settings: qHTS
In short: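 Read-out is luciferase-based quantitation of cellular ATP as a measure of viable HepG2 cells after 40 h treatment at 37 °C. Signal decrease is scaled between DMSO-only and 100 uM tamoxifen controls, with AC50 fitted by the Hill equation.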

[2] = Cellular Toxicity (caspase-3) SHSY5Y (AID 657); settings: SH-SY5Y caspase-3 activation; series mostly up to 91.7 µM;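 note: cells exposed to compound for 16 hours at 37 °C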; note: potency is the fitted concentration of half-maximal effect
In short: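 qHTS, SH-SY5Y, 1500 cells/well, 5 h pre-incubation 37 °C; compound 16 h 37 °C; Caspase-Glo 3/7 1 h RT; luminescence. Norm.: DMSO = 0, 10 uM staurosporine = 100%. Hill fit → AC50.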

[3] = Cell Viability - LYMP2-001 (AID 921); settings: LYMP2-001 lymphoblastoid cell viability; series mostly up to 92.2 µM;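 note: cells exposed to compound for 24 h at 37 °C; nearly all actives have a fitted effect of over 70% in size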; note: potency is the fitted concentration of half-maximal effect
In short: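 Steps: seed 2500 lymphoblastoid cells/well; 5 hr, 37 C; add compound; 24 hr, 37 C; CellTiter-Glo reagent, 30 min room temperature; read luminescence. Concentration-response modeled by Hill equation for AC50.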

[4] = Cell Viability - LYMP1-002 - Assay at 16 hr (AID 948); settings: LYMP1-002 lymphoblastoid cell viability; series mostly up to 92.2 µM; note: potency is the fitted concentration of half-maximal effect
In short: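 Seed 2500 LYMP1-002 cells per well in complete medium and hold 5 hr at 37 C. Add compound across a concentration series and incubate 16 hr at 37 C. Add CellTiter-Glo, wait 30 min at room temperature, read luminescence.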

[5] = MultiTox-Fluor Cytotoxicity Assay - LYMP1-003 - Dead Cells (AID 961); settings: LYMP1-003 lymphoblastoid cells, dead-cell protease fluorescence; series mostly up to 92.2 µM; note: nearly all actives have a fitted effect of over 70% in size; note: potency is the fitted concentration of half-maximal effect
In short: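 Human lymphoblastoid LYMP1-003 cells (2500/well) were treated with compounds for 16 hr at 37 C in complete medium. Dead-cell protease release was read by bis-AAF-R110 fluorescence (Ex/Em 485/520). AC50 came from Hill fits, normalized to DMSO and 15 uM tetraoctylammonium bromide.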

[6] = Cell Viability - LYMP1-003 - Assay at 40 hr (AID 964); settings: LYMP1-003 lymphoblastoid viability; series mostly up to 92.2 µM; note: nearly all actives have a fitted effect of over 60% in size; note: potency is the fitted concentration of half-maximal effect
In short: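 Acute toxicity is scored as a concentration-dependent loss of intracellular ATP in LYMP1-003 cells (2500/well, complete medium) after 40 hr at 37 C, measured by CellTiter-Glo luminescence; AC50 values derive from standard Hill modelling.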

[7] = Cell Viability - LYMP2-011 (AID 969); settings: LYMP2-011 lymphoblastoid cells viability; series mostly up to 92.2 µM; note: nearly all actives have a fitted effect of over 60% in size; note: potency is the fitted concentration of half-maximal effect
In short: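 Cells seeded at 2500 per well rest 5 hr before compound addition, then incubate 24 hr at 37 C. CellTiter-Glo reagent is added for 30 min at room temperature before luminescence detection.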

[8] = Cell Viability - LYMP2-017 (AID 972); settings: LYMP2-017 lymphoblastoid cell viability; series mostly up to 92.2 µM; note: nearly all actives have a fitted effect of over 55% in size; note: potency is the fitted concentration of half-maximal effect
In short: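 In this qHTS format, lymphoblastoid cells in complete medium receive test compound for a day at 37 C before ATP content is quantified by luciferase luminescence. Reported AC50 figures come from standard Hill-equation curve fitting.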

[9] = Cell Viability - LYMP2-021 (AID 974); settings: LYMP2-021 lymphoblastoid cells viability; series mostly up to 92.2 µM;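 note: compound exposure lasts 24 hours at 37 °C; nearly all actives have a fitted effect of over 55% in size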; note: potency is the fitted concentration of half-maximal effect
In short: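 In qHTS format, compounds are tested against 2500 lymphoblastoid cells per well for 24 h; viable cell number is inferred from ATP-driven luciferase light, and Hill-equation fitting yields AC50 values.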

[10] = Cell Viability - LYMP2-023 (AID 975); settings: LYMP2-023 lymphoblastoid cell viability; series mostly up to 92.2 µM; note: nearly all actives have a fitted effect of over 55% in size; note: potency is the fitted concentration of half-maximal effect
In short: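 In this qHTS, ATP-based luciferase luminescence (CellTiter-Glo) is quantified in human lymphoblastoid cells after 24 hr compound treatment at 37 C; tetraoctylammonium bromide serves as positive control. Concentration-response curves are Hill-fitted to give AC50.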

[11] = Cell Viability - LYMP2-007 (AID 979); settings: LYMP2-007 lymphoblastoid cell viability; series mostly up to 92.2 µM;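 note: cells exposed to compound for 24 h before reading; nearly all actives have a fitted effect of over 60% in size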; note: potency is the fitted concentration of half-maximal effect
In short: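 Measured via luciferase-based ATP quantitation: lymphoblastoid cells, 24 hr compound exposure at 37 C, AC50 from Hill fits.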

[12] = Cell Viability - LYMP2-012 (AID 982); settings: LYMP2-012 lymphoblastoid cell viability qHTS; series mostly up to 92.2 µM;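 note: cellular ATP by luciferase luminescence where a drop means cytotoxicity; cells exposed to compound for one day before reading; nearly all actives have a fitted effect of over 55% in size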; note: potency is the fitted concentration of half-maximal effect
[13] = Cell Viability - LYMP2-020 (AID 986); settings: series mostly up to 92.2 µM; note: potency is the fitted concentration of half-maximal effect
In short: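 Cells at 2500 per well receive a 24 hr compound exposure at 37 C. Viability is measured as ATP-dependent luciferase luminescence, with AC50 modeled from qHTS concentration-response curves.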

[14] = Cell Viability - LYMP1-002 - Assay at 24 hr (AID 993); settings: LYMP1-002 lymphoblastoid cells viability; series mostly up to 92.2 µM; note: potency is the fitted concentration of half-maximal effect
In short: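 Viability was judged from intracellular ATP using a luciferase read-out, following a 24-hour compound incubation at 37 C of lymphoblastoid cells seeded at 2500 per well. Concentration-response data were fitted to the Hill equation for AC50.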

[15] = biological target: Peroxisome proliferator-activated receptor alpha (Homo sapiens) (UniProt Q07869); test: qHTS assay for small molecule agonists of the peroxisome proliferator-activated receptor alpha (PPARalpha) signaling pathway (AID 651778); settings: PathHunter PPARalpha complementation, chemiluminescence, 6 h; max response: stronger effect = higher value
In short: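 Cells plated at 2,000/well and held overnight at 37 C, 5% CO2, then compound added by pin tool for 6 hr; after PathHunter detection reagent and 60 min at room temperature, chemiluminescence from enzyme complementation was read.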

[16] = Cellular Toxicity (caspase-3) NIH 3T3 (AID 666); settings: NIH 3T3 caspase-3 activation, apoptosis/toxicity, 0% DMSO, 100% is 100 µM tamoxifen; series mostly up to 92.2 µM;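 note: caspase signal read after 16 h compound exposure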
In short: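 Activity: caspase-3/7 induction, NIH 3T3 cells, 16 hr treatment at 37°C, luminescent Caspase-Glo detection; AC50 via Hill equation.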

[17] = Cell Viability - LYMP2-009 (AID 968); settings: LYMP2-009 lymphoblastoid cell viability; series mostly up to 92.2 µM; note: potency is the fitted concentration of half-maximal effect
[18] = Cell Viability - LYMP2-025 (AID 976); settings: LYMP2-025 lymphoblastoid cell viability; series mostly up to 92.2 µM;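 note: cells exposed to compound for 24 h at 37 °C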; note: potency is the fitted concentration of half-maximal effect
In short: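 Luminescent ATP readout after 24 hr treatment of a human lymphoblastoid line (LYMP2-025, 2500 cells/well, 37 C). Reagent developed 30 min at room temperature; AC50 fitted with the Hill equation.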

[19] = qHTS assay for small molecule disruptors of the mitochondrial membrane potential - 5 hr assay (AID 651755; calls by dose curve; note: nearly all actives have a fitted effect of over 40% in size; note: potency is the fitted concentration of half-maximal effect); settings: JC-1-type ratio dye; series mostly up to 92.2 µM
In short: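 Seed HepG2 overnight, add compound, incubate 5 hr at 37C and 5% CO2, stain 30 min with Mito-MPS, then measure monomer (490/535 nm) and aggregate (540/590 nm) fluorescence.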

[20] = qHTS assay for small molecule agonists of the antioxidant response element (ARE) signaling pathway measured by Nrf2-dependant transcriptional activity (AID 720636; active = well fitted curve in the direction sought with a large enough effect in the repeat runs; an effect the other way counts as inactive or inconclusive; note: potency is the fitted concentration of half-maximal effect;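 for activation: HepG2 cells with an ARE-driven luciferase reporter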); settings: ARE-luc HepG2, Nrf2 luciferase reporter, 16 h; series mostly up to 92.4 µM
In short: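 Attachment 6 hr at 37 C, then compound versus DMSO vehicle for 16 hr in ARE-luc HepG2 cells (1% dialyzed FBS); luminescence recorded 30 min after ONE-Glo addition at room temperature.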

Peroxisome proliferator-activated receptor alpha (Homo sapiens), sequence (Q07869 whole entry, looked up): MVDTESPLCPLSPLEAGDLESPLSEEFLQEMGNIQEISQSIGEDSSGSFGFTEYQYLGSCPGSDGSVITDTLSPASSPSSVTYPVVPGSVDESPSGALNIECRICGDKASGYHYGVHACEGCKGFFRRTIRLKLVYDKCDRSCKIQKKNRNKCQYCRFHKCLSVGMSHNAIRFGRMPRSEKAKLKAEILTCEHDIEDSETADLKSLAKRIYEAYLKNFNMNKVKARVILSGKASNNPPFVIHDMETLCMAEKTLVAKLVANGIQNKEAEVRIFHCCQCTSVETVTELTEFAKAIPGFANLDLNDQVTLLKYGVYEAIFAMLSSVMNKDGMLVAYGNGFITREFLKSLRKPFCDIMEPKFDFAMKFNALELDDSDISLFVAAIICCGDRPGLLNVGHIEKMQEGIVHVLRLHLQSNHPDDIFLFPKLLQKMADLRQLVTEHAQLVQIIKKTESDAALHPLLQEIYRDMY

Row | SMILES | Potency [1] | Potency [2] | Potency [3] | Potency [4] | Potency [5] | Potency [6] | Potency [7] | Potency [8] | Potency [9] | Potency [10] | Potency [11] | Potency [12] | Potency [13] | Potency [14] | max response [15] | outcome [16] | Potency [17] | Potency [18] | Potency [19] | Potency [20]
1 | CC(C)CC(C)Nc1ccc(Nc2ccccc2)cc1 (centres undefined) | > 92 µM (inactive) | inactive | 15.8 µM (active) | 50.1 µM (active) | 50.1 µM (active) | 31.6 µM (active) | 50.1 µM (active) | 50.1 µM (active) | 50.1 µM (active) | 50.1 µM (active) | 39.8 µM (active) | 39.8 µM (active) | 39.8 µM (active) | 39.8 µM (active) | -7.88% (inactive) |  |  |  |  | 
2 | O=C(O)C1C(C(=O)O)C2(Cl)C(Cl)=C(Cl)C1(Cl)C2(Cl)Cl (centres undefined) | > 92 µM (inactive) | inactive | inactive | inactive | inactive | inactive | inactive | inactive | inactive | inactive | inactive | inactive | inactive | inactive | 10.1% (inactive) | inactive | inactive | inactive | inactive | inactive
3 | OC(c1ccc(Cl)cc1)(c1ccc(Cl)cc1)C(Cl)(Cl)Cl |  | inactive | inactive | inactive | inactive | inactive | inactive | inactive | inactive | inactive | inactive | inactive | inactive | inactive | -0.474% (inactive) | inactive | inactive | inactive | inactive | inactive
4 | Cc1ccc(O)cc1C | > 92 µM (inactive) |  |  |  |  |  |  |  |  |  |  |  |  |  |  |  |  |  |  | inactive
5 | Clc1ccc(C(c2ccc(Cl)cc2)C(Cl)Cl)cc1 |  | 50.1 µM (active) | inactive |  |  | 79.4 µM (active) | inactive | inactive | inactive | inactive | inactive | inactive | inactive |  | 16.9% (inactive) | inactive | inactive | inactive | 66.8 µM (active) | inactive
6 | C#CCO | > 92 µM (inactive) | inactive | inactive | inactive | inactive | inactive | inactive | inactive | inactive | inactive | inactive | inactive | inactive | inactive | -1.68% (inactive) | inactive | inactive | inactive |  | inactive
7 | O=C1C2(Cl)C3(Cl)C4(Cl)C(Cl)(Cl)C5(Cl)C3(Cl)C1(Cl)C5(Cl)C24Cl (centres undefined) | 31.3 µM (active) and 59.3 µM (active) | inactive | inactive and 39.8 µM (active) | 39.8 µM (active) | 31.6 µM (active) and 39.8 µM (active) | 25.1 µM (active) and 50.1 µM (active) | 63.1 µM (active) | 50.1 µM (active) |  | 50.1 µM (active) | 39.8 µM (active) and 50.1 µM (active) | inactive | inactive | 31.6 µM (active) and 79.4 µM (active) | 6.14% (inactive) and 11.6% (inactive) and 6.69% (inactive) | inactive | 50.1 µM (active) |  | 4.22 µM (active) and 9.44 µM (active) | inactive
8 | Oc1c(Cl)cc(Cl)cc1Cl | > 92 µM (inactive) |  |  |  |  |  |  |  |  |  |  |  |  |  |  |  |  |  |  | 
9 | O=C(CCl)c1ccccc1 |  | inactive | 7.94 µM (active) | 79.4 µM (active) | 31.6 µM (active) |  | 12.6 µM (active) | 10 µM (active) | 10 µM (active) | 12.6 µM (active) | 10 µM (active) | 10 µM (active) | 7.94 µM (active) |  | -2.05% (inactive) and -1.03% (inactive) | inactive | 10 µM (active) | 12.6 µM (active) | inactive | inactive
10 | O=[N+]([O-])c1cc(C(F)(F)F)cc([N+](=O)[O-])c1Cl | > 92 µM (inactive) | inactive | 25.1 µM (active) | inactive | inactive | inactive | 39.8 µM (active) | 31.6 µM (active) | 31.6 µM (active) | 39.8 µM (active) | 39.8 µM (active) | 31.6 µM (active) | 31.6 µM (active) | inactive | -4.28% (inactive) | inactive | 31.6 µM (active) | 50.1 µM (active) | inactive | inactive
11 | c1ccc2cc3c(cc2c1)-c1cccc2cccc-3c12 | > 92 µM (inactive) | inactive | inactive | inactive | inactive | inactive | inactive | inactive | inactive | inactive | inactive | inactive | inactive | inactive |  | inactive | inactive | inactive | 6.68 µM (active) | 9.44 µM (active) and 8.63 µM (active)
12 | Cc1ccc2ccccc2c1C | > 92 µM (inactive) |  |  |  |  |  |  |  |  |  |  |  |  |  |  |  |  |  |  | inactive
13 | N#CC(Cl)Cl |  | inactive | 10 µM (active) | inactive | inactive | inactive | 20 µM (active) | 39.8 µM (active) | 25.1 µM (active) | 25.1 µM (active) | 20 µM (active) |  | 10 µM (active) | inactive | -3.95% (inactive) | inactive | 15.8 µM (active) | 39.8 µM (active) | inactive | 
14 | Oc1c(Br)c(Br)c(Br)c(Br)c1Br | > 92 µM (inactive) | inactive | inactive | inactive | inactive | inactive | inactive | inactive | inactive | inactive |  | inactive | inactive | inactive | 10% (inactive) | inactive | inactive | inactive | 33.5 µM (active) | inactive
